Screens: PubChem BioAssay, National Center for Advancing Translational Sciences (NCATS)
Rows were chosen to be rich in hits. Some 19% of all compounds tested hit in one or more screens of this group.
DT40 TDP1 no CPT: qHTS for Inhibitors of human tyrosyl-DNA phosphodiesterase 1 (TDP1): qHTS in cells in absence of CPT; DT40 Tdp1-/- hTDP1 cells, no CPT, ATP luminescence, 48 h; Potency, µM (doses to about 46.2 µM), most hits filed as inhibitors; actives 15% (n = 420,000); note: nearly all actives have a fitted effect of over 55% in size
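Chicken DT40 Tdp1-/- cells stably complemented with human TDP1 were seeded at 400 cells/well with DMSO in place of 20 nM camptothecin. After compound pinning, cells grew at least 48 hr at 37 °C; viability read by CellTiter-Glo luminescence.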
IL-1B inflam inh: inflammasome signaling inhibition, IL-1 beta readout. THP-1 LPS/ATP IL-1B secretion, AlphaLISA, 16 h; stronger effect = lower value. activity change, % at 57.5 µM. actives 4.7% (n = 360,000); in the data active = activity change below about -50%; inconclusive = mostly about -30% to -49%
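THP-1 cells pretreated 1 hr with compounds (up to 57.5 uM final), then stimulated with LPS (250 ng/mL final) plus ATP (1.25 mM final); secreted IL-1B measured by AlphaLISA after 16 hr, decreased signal indicating inhibition.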
DT40 TDP1 CPT: growth inhibition of DT40 Tdp1-/-;hTDP1 cells with camptothecin (screen for TDP1 inhibitors). chicken DT40 Tdp1-/-;hTDP1 cells + 20 nM CPT, ATP luminescence, 48 h. AID 686979. Potency, µM (doses to about 46.2 µM), actives largely listed as inhibitors. actives 12% (n = 420,000); note: nearly all actives have a fitted effect of over 55% in size
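Chicken DT40 Tdp1-/- cells stably complemented with human TDP1 were seeded at 400 cells/well in medium containing 20 nM camptothecin, exposed to pin-transferred compounds, and grown at 37 °C for at least 48 hr. Viability was read as ATP luminescence.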
HT1080 IDH1KD tx: kills HT-1080 cells with IDH1 knockdown | Potency, µM (doses to about 46.1 µM), actives largely listed as cytotoxic | actives 2% (n = 360,000) | HT-1080 IDH1 knockdown viability, ATP luminescence, 48 h | AID 686971
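HT-1080-IDH1KD cells (IDH1 knocked down), 750/well in RPMI with 5% FBS, treated with compound 48 h at 37 degrees C. Viability by CellTiter-Glo luminescence, normalised to DMSO and no-cell wells; concentration-response curves classed.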
HT1080NT lethal: kills 2HG-producing HT-1080-NT fibrosarcoma cells | HT-1080-NT fibrosarcoma viability, CellTiter-Glo ATP luminescence, 48 h | Potency, µM (titrated, usually from 46.1 µM), most hits filed as cytotoxic | actives 1.6% (n = 360,000) | AID 686970;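 note: NT is the 2HG producing partner of a matched IDH1 knockdown line; nearly all actives have a fitted effect of over 55% in size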
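Toxicity toward the 2HG-producing NT line was scored as %Activity, normalised to DMSO and no-cell wells, from CellTiter-Glo luminescence after 48 hours' treatment.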
Hits are given with their value; – = inactive; ? = inconclusive; · = not tested or not shown; [ ] = remark or other dose. Unless noted, calls come from the whole dose curve; as a rule, active = well fitted curve in the direction sought with a large enough effect; inconclusive = small, poorly fitted or top-dose-only effect, or another doubt; inactive = no such curve, though single readings can be large; an effect the other way counts as inactive or inconclusive.

SMILES | DT40 TDP1 no CPT | IL-1B inflam inh | DT40 TDP1 CPT | HT1080 IDH1KD tx | HT1080NT lethal
Cc1ccc(CNS(=O)(=O)c2ccc3c(c2)CC(C)N3C(=O)C2CCC2)cc1 (stereo not drawn) | 21µM | · | ? | · | ·
COc1ccc(-c2cc(CCC(=O)N3CCN(c4cc(C)ccc4C)CC3)[nH]n2)cc1 | 23µM | – | ? | – | –
N#Cc1cnc(=S)n(-c2cc(C(F)(F)F)cc(C(F)(F)F)c2)c1N | ? | – | ? | – | –
CC1=C(C(=O)N(C(C)C)C(C)C)CC(CC(=O)NCCCN(C)C)C(=O)N1Cc1ccc(C(C)(C)C)cc1 (stereo not drawn) | ? | – | ? | ? | ?
O=C(CCCCCn1c(=O)[nH]c2ccccc2c1=O)NCc1ccccc1 | – | · | – | · | ·
O=C(CSc1cn(CC(=O)N2CCCC2)c2ccccc12)Nc1cc(C(F)(F)F)ccc1Cl | ? | · | 18µM | · | ·
CCc1nc2ccc(C(=O)NCCOc3ccc(OC)cc3)cn2c1N(CC)Cc1cccc(Br)c1 | 21µM | -69 | 18µM | ? | ?
CN(CC(=O)NC(=O)NC1CCCCC1)Cc1ccccc1 | ? | – | – | – | –
Cn1c(SCc2ccccc2Br)nc2ccccc2c1=O | ? | – | ? | – | –
Cc1cc(N2CCOCC2)nc2ccc(NC(=S)N3CCCCC3C)cc12 (stereo not drawn) | ? | -67 | ? | ? | ?
CC(C)c1ccc(NC2CCCN(C(=O)CC3CCCC3)C2)cc1 (stereo not drawn) | 10.3µM | – | 20.6µM | – | ?
COc1ccc(CCNC(=O)c2cc(-c3ccccn3)nc3c(Cl)cccc23)cc1OC | ? | – | – | – | –
CC(Oc1ccccc1)C(=O)Nc1cc(Cl)ccc1-n1cncn1 (stereo not drawn) | – | – | ? | – | –
CN1C2=CC=CC=CC2=[N+](C)C12C([N+](=O)[O-])=CC(=[N+]([O-])[O-])C=C2[N+](=O)[O-] (stereo not drawn) | 2.06µM | · | ? | 2.06µM | ?
Clc1ccc(NCc2cccnc2)cc1 | – | – | – | – | –
Cc1cc(C2=CC(=O)C[C@H](c3ccc4c(c3)OCO4)C2)ccc1F | – | -51 | – | – | –
CC(=O)Nc1ccc(S(=O)(=O)NCCOc2ccc(Cl)cc2C)cc1 | 13µM | – | 23µM | – | –
COc1ccc(C(=O)c2ccc(Br)cc2)cc1 | – | – | – | – | –
CC(C)CN(CC(C)C)S(=O)(=O)c1ccc(C(=O)Nc2sc3c(c2C(N)=O)CCN(C(C)C)C3)cc1 | 9.2µM | · | 8.2µM | · | ·
COc1cccc(C2(CC(=O)N3CCCOc4c(cccc4OC)C3)CC(=O)N(C)C2=O)c1 (stereo not drawn) | – | · | – | · | ·
CCN(CC)S(=O)(=O)c1ccc2c(c1)c(=O)c(C(=O)N(C)Cc1ccccc1)cn2C | – | · | – | · | ·
CCc1ccccc1NC(=O)Cn1c(=O)n(Cc2ccco2)c(=O)c2ccccc21 | – | · | – | · | ·
O=c1cnnc(N/N=C/c2ccccn2)[nH]1 | 3.3µM | – | 4.6µM | 1.3µM | ?
CN(C)c1ccc(CNC(=O)C2(C)Cc3c(-c4ccc5c(c4)OCO5)ccnc3O2)cc1 (stereo not drawn) | 3.7µM | – | 4.6µM | ? | ?
COC(C/C=C/[C@H](O)[C@H](C)OCc1ccccc1)OC | – | – | – | – | –
SMILES | DT40 TDP1 no CPT | IL-1B inflam inh | DT40 TDP1 CPT | HT1080 IDH1KD tx | HT1080NT lethal
Cc1cc(O)c2/c(=N\N)c(-c3csc(C)n3)coc2c1 | – | – | – | – | –
O=C(CCCn1c(SCc2cccc([N+](=O)[O-])c2)nc2ccccc2c1=O)NCC1CCCO1 (stereo not drawn) | 23.1µM | ? | ? | ? | ?
CN(C)c1ccc(C(CNC(=O)COc2ccccc2)N2CCOCC2)cc1 (stereo not drawn) | – | · | – | · | ·
COc1ccc(-c2csc(NC(C)c3nc4cc(Cl)c(Cl)cc4n3CCOCCO)n2)cc1 (stereo not drawn) | 18.4µM | ? | ? | – | –
CCn1c(N2CCN(C(=S)Nc3ccc(OC)cc3)CC2)nc2ccccc21 | 15µM | – | 15µM | – | –
Cc1ccc(S(=O)(=O)N2CCN(C(=O)COC(=O)COc3cccc4c3OC(C)(C)C4)CC2)cc1 | – | – | – | – | –
CCOC(=O)c1c(-c2ccccc2)csc1NC(=O)c1cc(S(=O)(=O)N2CCOCC2)ccc1C | ? | – | 7.3µM | – | –
Fc1ccc(NC(=S)Nc2cccc3ccccc23)cc1F | 16µM | – | ? | – | –
COc1cc(C(=O)N/N=C/c2ccsc2C)cc(OC)c1OC | 0.65µM | – | 1.2µM | 0.58µM | 0.92µM
CCOc1ccc(/C=C2\SC(=O)N(CCNC(=O)C3COc4ccccc4O3)C2=O)cc1OC (stereo not drawn) | 9.2µM | -53 | 12µM | – | –
COc1ccc2nc(SCC(=O)NCC(F)(F)F)[nH]c2c1 | – | – | – | – | –
CCc1ccc(NC(=O)c2cc(=O)c3ccc(C)c(C)c3o2)cc1 | 3.3µM | · | 4.1µM | · | ·
COc1ccc(C2C(=O)c3ccccc3C2=O)cc1 | – | – | – | – | –
O=C(CCl)N1c2ccccc2Sc2c1ccc1ccccc21 | 5.8µM | -102.2 | 3.66µM | ? | ?
COc1cc(N)c(Cl)cc1C(=O)OCC(=O)NC(=O)NCc1ccco1 | – | – | – | – | –
CC(=O)N1c2ccc(S(=O)(=O)NCc3ccc(Cl)cc3)cc2CC1C (stereo not drawn) | 23µM | · | ? | · | ·
CC(=O)N(C)c1ccc(N=NC2C(=O)N(C(N)=S)N=C2C)cc1 (stereo not drawn) | – | – | – | – | –
Clc1cccc(CN2CCc3c([nH]c4ccccc34)C2)c1Cl | 23µM | -62 | ? | – | –
COc1cc(Cl)c(C)cc1NC(=O)c1cccc(OC)c1OC | ? | – | ? | – | –
CNC(=O)c1ccsc1NC(=O)c1ccc(Cl)s1 | ? | – | – | – | –
COc1ccccc1NC(=O)CN1CCN(CC(=O)Nc2cc(C)ccc2OC)CC1 | – | – | – | – | –
CCc1c(C)sc(NC(=O)CSc2nc3c(c(C(F)(F)F)n2)CCc2ccccc2-3)c1C#N | ? | – | 21µM | – | –
COc1ccc(C2=NN(C(=O)c3ccco3)C(c3cccs3)C2)cc1OC (stereo not drawn) | ? | – | ? | – | –
Cc1ccc(OCC(O)CNCc2ccccc2)cc1C (stereo not drawn) | ? | ? | ? | – | –
OCC1(CCc2ccccc2)CCCN(C/C=C/c2ccccc2)C1 (stereo not drawn) | ? | ? | – | ? | –
